Data: the supplement of paper PMC10849652
About 7,900 targets were measured; listed, in parts, are those with a hit and a random draw of the rest. About 0.6% of all pairs of compound and target were hits. Unmarked numbers belong to inactive results.

Columns and labels:
Experiment in all cases: log2 fold change, soluble protein after heating vs DMSO (PISA); higher = thermal stabilisation; K562 cells, 10 uM, 30 min; active = over 0.2 and 3.5 SD of the protein, either way, in both replicates (recomputed)
[1] = compound: C1=CC=C(C=C1)[C@H](COC2=CC3=C(C=C2)NC(=O)N3)NC(=O)C4=CC=CN(C4=O)CC5=CC(=C(C=C5)F)F
Procedure, shortened: (§1)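 Values are thermal stability changes relative to control samples and are taken from duplicates. They are stated as log2 fold changes. Before quantification by TMTpro 16plex LC-MS/MS with equalised channel sums, K562 cells at 2×10^6 cells/mL were treated with 10 μM compound for 30 min, heated in aliquots for 3 min across 48°C-58°C, pooled, extracted in PBS with 0.5% NP-40 at 4°C, and centrifuged at 21,000xg for 90 min to give the soluble supernatant.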

[2] = compound: CC1=C(SC2=C1C(=N[C@H](C3=NN=C(N32)C)CC(=O)N)C4=CC=C(C=C4)Cl)C
Procedure, shortened: as §1

[3] = compound: CC1=C2C(=CC=C1)N=C(N(C2=O)C3=CC=CC=C3C)CN4C=NC5=C(N=CN=C54)N
Procedure, shortened: as §1

[4] = compound: Cc1sc2c(c1C)C(c1ccc(Cl)cc1)=N[C@@H](CC(=O)OC(C)(C)C)c1nnc(C)n1-2
Procedure, shortened: as §1

[5] = compound: c1ccc([C@@H]2C[C@H]2NC2CCNCC2)cc1
Procedure, shortened: as §1

Chain of UniProt Q7Z4V5 (Q7Z4V5 whole entry, looked up): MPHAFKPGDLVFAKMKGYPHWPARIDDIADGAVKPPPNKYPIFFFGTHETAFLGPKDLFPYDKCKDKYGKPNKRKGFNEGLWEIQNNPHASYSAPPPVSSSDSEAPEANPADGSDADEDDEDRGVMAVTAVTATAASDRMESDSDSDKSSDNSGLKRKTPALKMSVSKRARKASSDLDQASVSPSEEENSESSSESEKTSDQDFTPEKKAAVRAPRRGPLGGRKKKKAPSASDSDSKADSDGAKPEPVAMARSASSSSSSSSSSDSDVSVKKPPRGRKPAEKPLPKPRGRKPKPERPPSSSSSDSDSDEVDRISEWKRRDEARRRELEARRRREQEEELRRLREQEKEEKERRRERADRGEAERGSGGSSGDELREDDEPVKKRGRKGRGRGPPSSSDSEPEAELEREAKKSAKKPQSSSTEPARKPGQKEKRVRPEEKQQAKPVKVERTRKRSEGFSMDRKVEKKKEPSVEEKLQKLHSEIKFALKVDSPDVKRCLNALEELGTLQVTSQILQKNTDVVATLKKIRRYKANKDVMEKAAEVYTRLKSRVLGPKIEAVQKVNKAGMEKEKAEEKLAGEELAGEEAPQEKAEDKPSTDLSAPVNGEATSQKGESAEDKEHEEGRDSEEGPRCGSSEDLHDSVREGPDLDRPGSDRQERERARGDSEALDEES
Chain of UniProt P55795 (P55795 whole entry, looked up): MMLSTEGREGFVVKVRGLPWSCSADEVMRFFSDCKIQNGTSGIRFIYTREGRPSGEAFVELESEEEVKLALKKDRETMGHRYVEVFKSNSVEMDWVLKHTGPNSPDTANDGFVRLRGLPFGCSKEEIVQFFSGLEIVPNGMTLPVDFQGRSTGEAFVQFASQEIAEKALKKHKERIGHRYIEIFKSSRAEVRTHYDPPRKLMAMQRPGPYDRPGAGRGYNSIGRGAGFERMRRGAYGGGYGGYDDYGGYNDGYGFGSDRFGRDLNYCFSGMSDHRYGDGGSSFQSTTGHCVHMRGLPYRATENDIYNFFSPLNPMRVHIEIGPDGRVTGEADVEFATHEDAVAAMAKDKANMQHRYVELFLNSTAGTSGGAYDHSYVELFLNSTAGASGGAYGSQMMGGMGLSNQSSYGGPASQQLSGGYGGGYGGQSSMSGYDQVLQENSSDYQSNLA
Chain of UniProt Q9H6D7 (Q9H6D7 whole entry, looked up): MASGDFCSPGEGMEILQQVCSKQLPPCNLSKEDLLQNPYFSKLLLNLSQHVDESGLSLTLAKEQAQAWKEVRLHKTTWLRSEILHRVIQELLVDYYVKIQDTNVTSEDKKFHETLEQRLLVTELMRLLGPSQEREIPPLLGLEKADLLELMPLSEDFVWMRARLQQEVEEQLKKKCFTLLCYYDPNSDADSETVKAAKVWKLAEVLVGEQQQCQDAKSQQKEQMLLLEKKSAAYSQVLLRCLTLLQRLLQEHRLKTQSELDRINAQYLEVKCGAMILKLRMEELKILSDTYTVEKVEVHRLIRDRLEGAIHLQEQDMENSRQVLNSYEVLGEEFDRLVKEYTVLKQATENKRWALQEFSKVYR
Chain of UniProt P48507 (P48507 whole entry, looked up): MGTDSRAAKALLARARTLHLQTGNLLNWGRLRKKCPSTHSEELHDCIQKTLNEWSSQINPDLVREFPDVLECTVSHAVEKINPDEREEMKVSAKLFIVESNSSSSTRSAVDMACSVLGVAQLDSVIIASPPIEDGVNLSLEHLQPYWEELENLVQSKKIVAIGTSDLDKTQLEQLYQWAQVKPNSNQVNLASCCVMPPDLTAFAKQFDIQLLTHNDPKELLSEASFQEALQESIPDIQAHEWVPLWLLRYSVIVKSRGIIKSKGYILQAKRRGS
Chain of UniProt P05362 (P05362 whole entry, looked up): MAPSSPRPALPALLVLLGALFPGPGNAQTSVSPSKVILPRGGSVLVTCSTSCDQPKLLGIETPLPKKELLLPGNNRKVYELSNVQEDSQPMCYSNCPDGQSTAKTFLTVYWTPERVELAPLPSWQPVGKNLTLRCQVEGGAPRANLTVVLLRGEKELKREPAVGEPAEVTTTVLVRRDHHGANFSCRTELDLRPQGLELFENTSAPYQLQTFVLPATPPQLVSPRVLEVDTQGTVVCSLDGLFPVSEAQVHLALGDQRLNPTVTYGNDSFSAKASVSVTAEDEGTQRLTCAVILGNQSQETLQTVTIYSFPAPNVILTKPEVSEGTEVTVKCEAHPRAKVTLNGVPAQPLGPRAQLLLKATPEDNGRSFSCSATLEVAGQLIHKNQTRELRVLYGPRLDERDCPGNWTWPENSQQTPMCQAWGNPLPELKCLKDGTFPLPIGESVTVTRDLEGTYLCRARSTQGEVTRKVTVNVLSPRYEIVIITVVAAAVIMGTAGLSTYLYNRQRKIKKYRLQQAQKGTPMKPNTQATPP
Chain of UniProt P15104 (P15104 whole entry, looked up): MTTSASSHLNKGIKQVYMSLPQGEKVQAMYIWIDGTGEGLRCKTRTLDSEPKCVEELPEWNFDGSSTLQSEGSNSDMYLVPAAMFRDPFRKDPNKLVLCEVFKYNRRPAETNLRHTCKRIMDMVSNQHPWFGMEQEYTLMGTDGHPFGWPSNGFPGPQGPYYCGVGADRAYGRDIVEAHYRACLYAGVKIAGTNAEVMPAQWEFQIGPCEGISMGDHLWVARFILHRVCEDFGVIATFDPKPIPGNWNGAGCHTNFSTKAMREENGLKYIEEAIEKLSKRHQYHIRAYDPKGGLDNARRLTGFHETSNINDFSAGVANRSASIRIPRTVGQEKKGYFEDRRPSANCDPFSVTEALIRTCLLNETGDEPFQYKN
Chain of UniProt Q8NB37 (Q8NB37 whole entry, looked up): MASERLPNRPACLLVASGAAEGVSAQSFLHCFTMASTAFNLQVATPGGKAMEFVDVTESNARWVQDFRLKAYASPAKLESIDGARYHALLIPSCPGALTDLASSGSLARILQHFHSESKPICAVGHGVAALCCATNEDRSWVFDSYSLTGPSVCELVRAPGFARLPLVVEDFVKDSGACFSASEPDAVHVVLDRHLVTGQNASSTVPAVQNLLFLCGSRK
Chain of UniProt P46976 (P46976 whole entry, looked up): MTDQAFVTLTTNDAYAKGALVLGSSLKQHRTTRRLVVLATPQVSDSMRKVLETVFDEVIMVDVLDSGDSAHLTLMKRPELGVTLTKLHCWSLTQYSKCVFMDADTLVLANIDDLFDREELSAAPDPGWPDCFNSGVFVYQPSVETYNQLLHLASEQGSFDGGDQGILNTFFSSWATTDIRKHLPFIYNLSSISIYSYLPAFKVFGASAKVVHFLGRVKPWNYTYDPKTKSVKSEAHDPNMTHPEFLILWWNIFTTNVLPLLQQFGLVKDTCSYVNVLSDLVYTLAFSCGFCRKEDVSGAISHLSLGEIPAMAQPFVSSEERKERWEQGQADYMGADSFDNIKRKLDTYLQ
Chain of UniProt Q86YM7 (Q86YM7 whole entry, looked up): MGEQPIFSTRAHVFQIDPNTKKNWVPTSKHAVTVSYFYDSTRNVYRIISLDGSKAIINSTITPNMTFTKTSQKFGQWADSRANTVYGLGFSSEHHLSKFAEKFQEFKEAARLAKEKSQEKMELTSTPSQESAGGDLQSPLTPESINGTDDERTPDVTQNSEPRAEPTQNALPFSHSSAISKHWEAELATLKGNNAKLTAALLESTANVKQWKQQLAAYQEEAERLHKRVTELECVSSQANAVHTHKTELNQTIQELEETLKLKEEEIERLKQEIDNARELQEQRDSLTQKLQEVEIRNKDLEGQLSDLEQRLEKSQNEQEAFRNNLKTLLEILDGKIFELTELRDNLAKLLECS
Chain of UniProt I6L899 (I6L899 whole entry, looked up): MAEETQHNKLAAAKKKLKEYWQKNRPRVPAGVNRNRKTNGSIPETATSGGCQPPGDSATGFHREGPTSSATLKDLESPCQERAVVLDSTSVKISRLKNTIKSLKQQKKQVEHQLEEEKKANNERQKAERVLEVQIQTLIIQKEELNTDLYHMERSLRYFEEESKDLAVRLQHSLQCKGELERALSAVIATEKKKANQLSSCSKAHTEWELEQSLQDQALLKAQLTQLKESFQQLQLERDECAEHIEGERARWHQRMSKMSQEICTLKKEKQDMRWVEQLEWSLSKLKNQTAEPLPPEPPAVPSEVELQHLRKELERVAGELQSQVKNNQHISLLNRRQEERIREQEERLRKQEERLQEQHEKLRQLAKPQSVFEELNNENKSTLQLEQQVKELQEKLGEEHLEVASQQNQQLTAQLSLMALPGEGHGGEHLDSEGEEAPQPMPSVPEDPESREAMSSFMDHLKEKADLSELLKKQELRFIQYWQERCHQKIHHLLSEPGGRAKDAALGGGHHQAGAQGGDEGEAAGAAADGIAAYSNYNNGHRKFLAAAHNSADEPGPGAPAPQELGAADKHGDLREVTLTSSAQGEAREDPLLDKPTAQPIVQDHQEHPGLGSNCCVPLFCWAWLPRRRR
Chain of UniProt P01112 (P01112 whole entry, looked up): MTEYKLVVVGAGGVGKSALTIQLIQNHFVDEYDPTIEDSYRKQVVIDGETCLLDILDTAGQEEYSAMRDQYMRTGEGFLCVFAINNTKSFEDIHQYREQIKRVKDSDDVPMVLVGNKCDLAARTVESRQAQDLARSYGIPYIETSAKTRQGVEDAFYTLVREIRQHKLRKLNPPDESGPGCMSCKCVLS
Chain of UniProt P31943 (P31943 whole entry, looked up): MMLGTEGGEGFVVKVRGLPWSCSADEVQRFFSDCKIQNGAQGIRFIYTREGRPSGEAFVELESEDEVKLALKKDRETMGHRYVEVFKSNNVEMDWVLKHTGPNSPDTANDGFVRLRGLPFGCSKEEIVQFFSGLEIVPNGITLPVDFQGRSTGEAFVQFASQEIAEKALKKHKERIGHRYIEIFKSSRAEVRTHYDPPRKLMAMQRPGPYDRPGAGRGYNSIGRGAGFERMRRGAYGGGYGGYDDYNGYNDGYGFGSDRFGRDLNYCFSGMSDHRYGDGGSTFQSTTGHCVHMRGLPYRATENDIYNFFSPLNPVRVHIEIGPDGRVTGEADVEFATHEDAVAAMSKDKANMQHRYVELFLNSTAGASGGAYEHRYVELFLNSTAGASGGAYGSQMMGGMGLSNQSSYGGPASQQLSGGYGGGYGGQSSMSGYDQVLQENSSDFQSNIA

Row | Target | log2 fold change [1] | log2 fold change [2] | log2 fold change [3] | log2 fold change [4] | log2 fold change [5]
1 | GABPA (UniProt Q06546) | -0.001 | 0.005 | 0.149 | -0.01 | -0.041
2 | GNPAT (UniProt O15228) | -0.034 | 0.043 | 0.07 | -0.01 | -0.036
3 | HAUS4 (UniProt Q9H6D7) | 0.094 | -0.066 | 0.077 | -0.021 | -0.002
4 | GOPC (UniProt Q9HD26) | -0.315 | -0.016 | 0.018 | 0.169 | -0.054
5 | HADHB (UniProt P55084) | -0.238 | 0.235 | 0.2 | 0.363 | -0.085
6 | GALNT4 (UniProt Q8N4A0) | 0.007 | 0.062 | 0.109 | -0.033 | -0.002
7 | HMGN1 (UniProt P05114) | 0.042 | -0.023 | -0.119 | 0.027 | 0.048
8 | GLCCI1 (UniProt Q86VQ1) | -0.088 | -0.041 | 0.137 | 0.013 | -0.075
9 | IFITM3 (UniProt Q01628) | 0.038 | -0.024 | -0.06 | 0.081 | -0.014
10 | GABARAPL1 isoform 2 (UniProt Q9H0R8) | 0.02 | 0.094 | 0.073 | -0.022 | -0.036
11 | GPKOW (UniProt Q92917) | -0.133 | 0.078 | 0.076 | 0 | -0.015
12 | GYG1 (UniProt P46976) | 0.02 | -0.077 | -0.046 | -0.008 | -0.019
13 | FBXO3 (UniProt Q9UK99) | 0.006 | -0.03 | 0.033 | 0.055 | 0.127
14 | HSPA8 (UniProt E9PN89) | 0 | 0.094 | 0.123 | 0.133 | 0.104
15 | GLB1 (UniProt P16278) | 0.042 | -0.065 | 0.011 | -0.043 | 0.026
16 | GUSB (UniProt P08236) | 0.019 | -0.057 | -0.048 | 0.039 | 0.053
17 | HNRNPF (UniProt P52597) | -0.032 | -0.049 | -0.019 | -0.02 | -0.017
18 | GPAT4 (UniProt Q86UL3) | 0.023 | 0.046 | 0.013 | -0.046 | -0.015
19 | HNRNPH1 (UniProt P31943) | -0.032 | -0.007 | 0.045 | -0.015 | -0.017
20 | GTPBP6 (UniProt O43824) | 0.038 | 0.007 | 0.012 | -0.062 | -0.034
21 | GTF3C4 (UniProt Q9UKN8) | 0.027 | 0.065 | 0.143 | 0.02 | 0.025
22 | HMGB3 (UniProt O15347) | -0.005 | 0.022 | -0.03 | -0.055 | -0.033
23 | FKBP7 (UniProt Q9Y680) | -0.027 | 0.005 | 0.091 | 0.009 | 0.102
24 | GLUL (UniProt P15104) | -0.015 | 0.005 | 0 | -0.007 | 0.02

Row | Target | log2 fold change [1] | log2 fold change [2] | log2 fold change [3] | log2 fold change [4] | log2 fold change [5]
25 | GTF2B (UniProt Q00403) | -0.036 | 0.007 | 0.154 | 0.017 | -0.002
26 | HHEX (UniProt Q03014) | 0.054 | 0.187 | 0.469 | 0.026 | 0.516
27 | HDGFL2 (UniProt Q7Z4V5) | -0.043 | 0.007 | -0.03 | -0.012 | 0.065
28 | HMG20A (UniProt Q9NP66) | 0.07 | -0.085 | 0.048 | 0.048 | 0.536 (active)
29 | FUCA1 (UniProt P04066) | -0.001 | 0.058 | 0.03 | 0.018 | 0.053
30 | HMGN2 (UniProt P05204) | -0.099 | -0.056 | -0.033 | 0.021 | 0.07
31 | ICAM1 (UniProt P05362) | -0.005 | 0.021 | 0.049 | 0.012 | 0.031
32 | FAT1 (UniProt Q14517) | -0.059 | -0.038 | 0.126 | -0.071 | 0.155
33 | GOLGA8R (UniProt I6L899) | 0.106 | 0.211 | 0.326 | 0.043 | -0.003
34 | GATD1 (UniProt Q8NB37) | -0.038 | 0.043 | 0.019 | 0.019 | 0.007
35 | HDAC2 (UniProt Q92769) | 0.022 | 0.042 | 0.08 | -0.002 | 0.111
36 | HRAS (UniProt P01112) | 0.015 | 0.116 | -0.03 | 0.016 | 0.138
37 | GEMIN5 (UniProt Q8TEQ6) | -0.004 | -0.019 | 0.022 | 0.021 | 0.005
38 | HOMER1 (UniProt Q86YM7) | -0.08 | 0.035 | 0.02 | -0.005 | 0.007
39 | GNAI3 (UniProt P08754) | -0.005 | 0.019 | 0.011 | -0.154 | -0.032
40 | GAPVD1 isoform 6 (UniProt Q14C86) | -0.09 | 0.008 | 0.097 | 0.012 | -0.018
41 | HNRNPH2 (UniProt P55795) | -0.096 | -0.037 | 0.097 | -0.035 | -0.003
42 | GPD1 (UniProt P21695) | 0.095 | 0.028 | 0.123 | -0.019 | -0.238
43 | GCLM (UniProt P48507) | -0.014 | 0.062 | 0.108 | 0 | -0.053
44 | GTF2E2 (UniProt P29084) | -0.009 | 0.043 | 0.126 | -0.058 | 0.012
45 | HEATR3 (UniProt Q7Z4Q2) | -0.073 | -0.014 | 0.026 | 0.004 | -0.04
46 | FAT2 (UniProt Q9NYQ8) | -0.092 | 0.669 (active) | 0.163 | -0.091 | -0.218
47 | H2AZ1 (UniProt P0C0S5) | 0.12 | -0.153 | -0.247 | -0.021 | 0.123
